“And” between values parts separate entries of the source, which are not always exact repeats. Equal entries are not always repeated. Results filed as inconclusive are left out. The source made the active and inactive calls. Unless noted, calls follow the shape of the dose curve; as a rule, active = well fitted curve in either direction with a large enough effect (not every such curve was filed as active); inconclusive = small, poorly fitted or top-dose-only effect, or another doubt; inactive = flat fitted curve, though single readings scatter.
Experiments:
[1] = AP1 Signaling Pathway (AID 357); details: ME-180 AP-1-bla reporter, EGF-induced, beta-lactamase ratio, 5 h;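 also: ME-180 reporter cells stimulated with EGF at its EC50 level; % is scaled to controls: 0 for no effect and ±100 for the full control effect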
In short: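 Cells are seeded overnight, exposed to compound titrations and an EC50 level of EGF for 5 hours at 37 °C, then loaded with CCF4 dye for 2.5 hours. Beta-lactamase activity under the AP-1 element is read as a blue/green ratio.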

[2] = molecular target: Cytochrome P450 1A2 (Homo sapiens) (UniProt P05177); assay: p450-cyp1a2 (AID 410; calls by dose curve; also: potency is read from the fitted curve at half-maximal effect;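 as to activity change, negative = inhibition: -100% = full effect of reference inhibitor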); details: recombinant CYP1A2, luciferin-ME demethylation, luminescence; series mostly up to 57 µM
Cytochrome P450 1A2 (Homo sapiens), sequence (P05177 whole entry, looked up): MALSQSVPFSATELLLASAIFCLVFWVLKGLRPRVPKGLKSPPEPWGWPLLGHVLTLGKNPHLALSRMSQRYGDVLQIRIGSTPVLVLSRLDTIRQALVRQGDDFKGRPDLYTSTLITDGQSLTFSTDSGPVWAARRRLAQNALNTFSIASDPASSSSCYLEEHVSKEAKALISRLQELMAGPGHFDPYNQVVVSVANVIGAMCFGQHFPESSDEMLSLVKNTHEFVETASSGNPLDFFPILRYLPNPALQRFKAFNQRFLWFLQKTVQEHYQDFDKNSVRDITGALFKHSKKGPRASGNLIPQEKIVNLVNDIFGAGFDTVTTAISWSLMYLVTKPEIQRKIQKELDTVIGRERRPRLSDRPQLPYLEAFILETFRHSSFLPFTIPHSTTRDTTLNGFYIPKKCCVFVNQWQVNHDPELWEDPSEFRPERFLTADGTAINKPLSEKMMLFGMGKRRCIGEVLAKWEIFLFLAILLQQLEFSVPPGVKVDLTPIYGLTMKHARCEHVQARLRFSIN
In short: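 20nM CYP1A2 with 100uM Luciferin-ME (at Km) in 100mM KPO4; compound preincubated 10 min, NADPH regeneration added, 60 min at room temperature. Luciferin quantified by luminescence after detection reagent; normalized to 57 uM furafylline.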

[3] = NFAT Signaling Pathway (AID 444); details: Jurkat NFAT-bla M1, carbachol, beta-lactamase ratio, 5 h;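 also: carbachol stimulus at about its EC50 of 1 µM final; % is scaled to controls: 0 for no effect and ±100 for the full control effect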
In short: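 Jurkat cells carrying an NFAT-driven β-lactamase reporter and co-transfected muscarinic M1 receptor were treated with compound plus carbachol (1 uM final, an EC50 level) for 5 h at 37 °C. CCF4 loading followed for 1 h at RT; 460/530 nm ratio gave %activity.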

[4] = Stat Signaling Pathway (AID 446); details: ME-180 SIE beta-lactamase reporter, IL-6 stimulated, 5 h;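 also: ME-180 cervical cancer cells given 40 pM IL-6 alongside compound; SIE-controlled beta-lactamase reporter measured as 460/530 nm FRET emission ratio; % is scaled to controls: 0 for no effect and ±100 for the full control effect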
In short: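 ME-180 cells carrying a SIE-driven beta-lactamase reporter are stimulated with 40 pM IL-6 for 5 h at 37C in the presence of compound. The 460/530 nm FRET substrate ratio is read after 2.5 h at RT. Data are normalised to 300 pM IL-6 and to 125 nM JAK inhibitor controls.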

[5] = molecular target: Glucocorticoid receptor (Homo sapiens) (UniProt P04150); assay: GR-GFP Redistribution (AID 450;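 active = compounds whose dose series gives a full or clear partial fitted curve of increased nuclear translocation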; also: potency is read from the fitted curve at half-maximal effect); details: U2OS GR-GFP nuclear translocation, laser cytometry, 2 h
Glucocorticoid receptor (Homo sapiens), sequence (P04150 whole entry, looked up, the tested form may be a part): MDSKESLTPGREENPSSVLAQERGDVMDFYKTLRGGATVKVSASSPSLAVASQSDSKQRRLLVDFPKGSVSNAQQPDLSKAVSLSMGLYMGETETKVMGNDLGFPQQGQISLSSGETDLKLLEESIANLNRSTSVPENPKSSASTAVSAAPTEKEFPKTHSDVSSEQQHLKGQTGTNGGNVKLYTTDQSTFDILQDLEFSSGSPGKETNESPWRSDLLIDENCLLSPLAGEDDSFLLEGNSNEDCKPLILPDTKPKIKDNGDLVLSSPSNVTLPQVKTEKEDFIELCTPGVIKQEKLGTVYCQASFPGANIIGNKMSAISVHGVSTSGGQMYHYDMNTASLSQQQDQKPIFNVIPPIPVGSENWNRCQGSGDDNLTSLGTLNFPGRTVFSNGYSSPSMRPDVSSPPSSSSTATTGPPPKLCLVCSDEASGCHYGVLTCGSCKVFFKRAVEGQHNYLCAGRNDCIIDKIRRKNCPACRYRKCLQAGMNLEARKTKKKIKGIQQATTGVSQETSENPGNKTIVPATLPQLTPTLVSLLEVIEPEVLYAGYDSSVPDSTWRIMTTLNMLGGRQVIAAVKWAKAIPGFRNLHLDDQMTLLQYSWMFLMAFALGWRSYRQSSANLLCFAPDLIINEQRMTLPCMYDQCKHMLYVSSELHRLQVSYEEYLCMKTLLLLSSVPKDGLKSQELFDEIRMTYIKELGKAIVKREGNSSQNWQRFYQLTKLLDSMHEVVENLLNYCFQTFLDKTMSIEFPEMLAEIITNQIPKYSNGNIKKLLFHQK

[6] = molecular target: Glucocorticoid receptor (Homo sapiens) (UniProt P04150); assay: GR-EFC Redistribution (AID 451; calls by dose curve; also: potency is read from the fitted curve at half-maximal effect); details: CHO-K1 GR-EFC translocation, beta-gal luminescence, 2 h
In short: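 CHO-K1 cells stably expressing nuclear-localized β-gal enzyme acceptor and GR fused C-terminally to the enzyme donor fragment; ligand-driven nuclear translocation restores β-gal by complementation. Compounds titrated up to 46 uM final, 2 h at 37 °C; luminescence read.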

[7] = molecular target: Mitogen-activated protein kinase 10 (Mus musculus) (UniProt Q61831); assay: JNK3 AlphaScreen Assay (AID 530); details: JNK3 lysate, c-Jun phosphorylation; series mostly up to 57.1 µM;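 also: kinase came from lysate of stimulated human HepG2 cells; signal reports phosphorylation of biotinylated GST-cJun 1-79 at Ser73 with 10 µM ATP; % is scaled to controls: 0 for no effect and ±100 for the full control effect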
In short: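 Inhibitors reduce antibody binding to phosphorylated biotin-cJun, lowering AlphaScreen luminescence. Lysates from HepG2 cells pre-activated by IL-1beta plus TNF-alpha supplied JNK3; compounds were titrated.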

[8] = molecular target: 3',5'-cyclic-AMP phosphodiesterase 4B (Homo sapiens) (UniProt Q07343); assay: qHTS Assay for Inhibitors of PDE-IV (AID 607; active = well fitted activation curve with a large enough effect in the main read-out, with a control signal flat, not every such curve was filed as active; also: % of control where 0% means no effect); details: HEK293 ACTOne CNG channel cells, membrane potential fluorescence; series mostly up to 22.9 µM
3',5'-cyclic-AMP phosphodiesterase 4B (Homo sapiens), sequence (Q07343 whole entry, looked up): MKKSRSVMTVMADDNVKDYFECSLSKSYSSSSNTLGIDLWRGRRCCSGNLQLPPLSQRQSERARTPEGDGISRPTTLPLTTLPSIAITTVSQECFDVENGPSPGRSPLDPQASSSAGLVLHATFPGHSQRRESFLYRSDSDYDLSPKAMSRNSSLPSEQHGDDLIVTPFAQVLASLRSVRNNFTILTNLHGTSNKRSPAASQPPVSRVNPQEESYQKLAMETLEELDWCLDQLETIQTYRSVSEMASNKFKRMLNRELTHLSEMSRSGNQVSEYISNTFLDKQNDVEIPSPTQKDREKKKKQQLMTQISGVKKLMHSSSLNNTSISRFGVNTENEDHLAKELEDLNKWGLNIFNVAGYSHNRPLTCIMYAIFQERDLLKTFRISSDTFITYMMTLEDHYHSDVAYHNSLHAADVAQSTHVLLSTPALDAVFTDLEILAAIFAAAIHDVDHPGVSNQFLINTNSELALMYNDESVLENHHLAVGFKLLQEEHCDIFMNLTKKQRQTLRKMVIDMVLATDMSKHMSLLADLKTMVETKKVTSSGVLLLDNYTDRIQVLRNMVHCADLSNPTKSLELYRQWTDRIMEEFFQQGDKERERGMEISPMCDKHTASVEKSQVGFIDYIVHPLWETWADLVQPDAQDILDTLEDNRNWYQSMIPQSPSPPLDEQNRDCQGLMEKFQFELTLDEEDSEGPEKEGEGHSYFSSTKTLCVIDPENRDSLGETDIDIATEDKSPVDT
In short: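 HEK293 ACTOne cells with CNG channel (1000/well), endogenous PDE4; membrane potential dye, compounds up to 22.9 uM final. Fluorescence Ex 535/Em 590; RO 20-1724 (100 uM final) as reference.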

[9] = molecular target: Guanine nucleotide-binding protein G(i) subunit alpha-1 (Homo sapiens) (UniProt P63096); assay: qHTS Assay for Inhibitors of RGS12 GoLoco Motif Activity (Green Fluorophore) (AID 879; active = well fitted curve in the direction sought with a large enough effect; an effect the other way counts as inactive or inconclusive;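 also: 0% = labeled peptide with Gαi1 and full inhibition = labeled peptide alone without protein; negative values mean loss of peptide binding seen as reduced polarization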); details: Galphai1/FITC-RGS12 GoLoco peptide, fluorescence polarization; series mostly up to 57.1 µM
Guanine nucleotide-binding protein G(i) subunit alpha-1 (Homo sapiens), sequence (P63096 whole entry, looked up): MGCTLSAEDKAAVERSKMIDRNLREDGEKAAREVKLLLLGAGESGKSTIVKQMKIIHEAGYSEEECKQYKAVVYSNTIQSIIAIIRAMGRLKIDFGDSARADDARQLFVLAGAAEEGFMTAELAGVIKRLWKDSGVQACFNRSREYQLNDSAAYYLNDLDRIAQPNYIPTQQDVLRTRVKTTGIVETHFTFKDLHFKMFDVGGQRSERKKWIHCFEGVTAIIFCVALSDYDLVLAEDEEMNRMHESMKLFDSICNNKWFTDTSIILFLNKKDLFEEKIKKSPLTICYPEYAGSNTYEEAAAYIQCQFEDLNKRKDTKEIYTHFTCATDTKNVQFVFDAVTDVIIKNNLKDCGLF
In short: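 Fluorescence polarization assay: 50 nM Gαi1 with 10 nM FITC-labeled RGS12 GoLoco peptide in 10 mM Tris pH 7.5, 150 mM NaCl, 0.1 mM GDP, 0.05% NP40, 10 min at room temperature with compound.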

[10] = molecular target: Cytochrome P450 3A4 (Homo sapiens) (UniProt P08684); assay: qHTS Assay for Activators of Cytochrome P450 3A4 (AID 885; active = well fitted curve in the direction sought with a large enough effect; an effect the other way counts as inactive or inconclusive; also: nearly all actives have a fitted effect of over 65% in size); details: recombinant CYP3A4, Luciferin-PPXE luminescence, 60 min; series mostly up to 57.1 µM
In short: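 Human CYP3A4 (20 nM) with Luciferin-PPXE at 25 uM (its KM) in 200 mM KPO4; 10 min compound preincubation, then NADPH regeneration and 60 min reaction at RT. Luciferin read by luminescence; normalized to 57 uM ketoconazole full inhibition.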

[11] = molecular target: Cytochrome P450 2D6 (Homo sapiens) (UniProt P10635); assay: qHTS Assay for Inhibitors and Substrates of Cytochrome P450 2D6 (AID 891; active = well fitted curve in the direction sought with a large enough effect; an effect the other way counts as inactive or inconclusive; also: nearly all actives have a fitted effect of over 60% in size; also: potency is read from the fitted curve at half-maximal effect); details: recombinant CYP2D6, luciferin-ME EGE luminescence; series mostly up to 57.1 µM
In short: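 Human CYP2D6 (5 nM) with 30 uM Luciferin-ME EGE (at Km) in 100 mM KPO4, compound preincubated 10 min, then NADPH regeneration system for 60 min at room temperature. Luciferin read by luminescence; normalized to 1.43 uM quinidine.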

[12] = qHTS Assay for Identification of Small Molecule Agonists for Thrombopoietin (TPO) Signaling Pathway (AID 917; active = well fitted curve in the direction sought with a large enough effect; an effect the other way counts as inactive or inconclusive; also: % is scaled to controls: 0 for no effect and ±100 for the full control effect); details: TPO signaling pathway reporter cells, agonist qHTS, stimulated with TPO at its EC50; series mostly up to 38.5 µM
In short: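 Luminescence from a Glycoprotein IIb promoter–driven luciferase reporter served as read-out in murine Ba/F3 cells carrying the human TPO receptor. Cells, deprived of IL-3 overnight, received compounds with 26 pM TPO and were incubated 24 hrs at 37 C.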

[13] = molecular target: Pyruvate kinase (Leishmania mexicana) (UniProt Q27686); assay: qHTS Validation Assay for Inhibitors of Leishmania Mexicana Pyruvate Kinase (AID 945; active = well fitted curve in the direction sought with a large enough effect; an effect the other way counts as inactive or inconclusive;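 also: 0% = DMSO only neutral control wells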); details: purified L. mexicana pyruvate kinase, enzyme activity, E451W mutant enzyme; series mostly up to 57.5 µM
Pyruvate kinase (Leishmania mexicana), sequence (Q27686 2-499 E452W): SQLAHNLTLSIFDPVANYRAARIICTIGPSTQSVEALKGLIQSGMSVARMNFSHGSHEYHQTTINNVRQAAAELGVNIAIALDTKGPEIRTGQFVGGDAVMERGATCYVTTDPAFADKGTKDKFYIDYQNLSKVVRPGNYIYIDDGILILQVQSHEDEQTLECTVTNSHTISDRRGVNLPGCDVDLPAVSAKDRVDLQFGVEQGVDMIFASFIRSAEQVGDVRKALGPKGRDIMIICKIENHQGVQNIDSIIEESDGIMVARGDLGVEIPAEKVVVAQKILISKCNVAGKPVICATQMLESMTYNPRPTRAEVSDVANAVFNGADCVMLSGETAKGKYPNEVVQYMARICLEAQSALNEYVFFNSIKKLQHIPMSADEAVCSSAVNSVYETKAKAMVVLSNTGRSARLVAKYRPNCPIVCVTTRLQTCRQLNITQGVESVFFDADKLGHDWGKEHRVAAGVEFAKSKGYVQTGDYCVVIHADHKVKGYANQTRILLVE
In short: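 LmPYK E451W 0.2 nM; 0.5 mM PEP, 0.1 mM ADP, 7 mM MgCl2, 50 mM KCl, imidazole pH 7.2, 0.01% Tween 20, 0.05% BSA; 1 h RT; PKLight luminescence; DMSO-normalized.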

[14] = molecular target: Pyruvate kinase PKM (Homo sapiens) (UniProt P14618); assay: qHTS Assay for Activators of Human Muscle Pyruvate Kinase (AID 954; active = well fitted curve in the direction sought with a large enough effect, not every such curve was filed as active;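 also: 0% = uninhibited enzyme and -100% = no enzyme or full thiadiazolimine inhibition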); details: purified human muscle pyruvate kinase, luciferase-coupled luminescence, 1 h; series mostly up to 57.5 µM
Pyruvate kinase PKM (Homo sapiens), sequence (P14618 whole entry, looked up): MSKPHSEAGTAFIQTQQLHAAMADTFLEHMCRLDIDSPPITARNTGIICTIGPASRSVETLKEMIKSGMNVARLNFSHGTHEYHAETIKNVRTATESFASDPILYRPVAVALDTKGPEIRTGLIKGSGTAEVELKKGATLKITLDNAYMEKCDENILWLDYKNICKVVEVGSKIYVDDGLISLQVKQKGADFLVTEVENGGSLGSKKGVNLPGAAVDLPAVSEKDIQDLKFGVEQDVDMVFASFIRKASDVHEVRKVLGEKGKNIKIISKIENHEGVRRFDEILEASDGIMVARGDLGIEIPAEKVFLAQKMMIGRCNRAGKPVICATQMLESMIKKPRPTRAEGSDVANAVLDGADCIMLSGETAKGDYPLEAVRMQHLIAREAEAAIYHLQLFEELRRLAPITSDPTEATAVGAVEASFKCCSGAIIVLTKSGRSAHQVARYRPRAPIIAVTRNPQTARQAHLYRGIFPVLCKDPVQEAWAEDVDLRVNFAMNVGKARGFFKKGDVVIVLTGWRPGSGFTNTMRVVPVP
In short: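 Purified human PKM2 (0.1 nM) with 0.5 mM PEP (Km) and 0.1 mM ADP in 50 mM imidazole pH 7.2, KCl, MgCl2, 1 h at room temperature; ATP formed read by coupled luciferase luminescence. Normalized to no-enzyme/110 uM thiadiazolimine inhibition; 0.3 nM enzyme column for activation.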

[15] = molecular target: Alpha-galactosidase A (Homo sapiens) (UniProt P06280); assay: Counterscreen for Glucocerebrosidase Inhibitors: qHTS Assay for Human alpha-Galactosidase at pH 4.5 (AID 992; active = well fitted curve in the direction sought with a large enough effect; an effect the other way counts as inactive or inconclusive; also: 0% is about no effect); details: purified enzyme, fluorogenic substrate; series mostly up to 76.9 µM
Alpha-galactosidase A (Homo sapiens), sequence (P06280 whole entry, looked up): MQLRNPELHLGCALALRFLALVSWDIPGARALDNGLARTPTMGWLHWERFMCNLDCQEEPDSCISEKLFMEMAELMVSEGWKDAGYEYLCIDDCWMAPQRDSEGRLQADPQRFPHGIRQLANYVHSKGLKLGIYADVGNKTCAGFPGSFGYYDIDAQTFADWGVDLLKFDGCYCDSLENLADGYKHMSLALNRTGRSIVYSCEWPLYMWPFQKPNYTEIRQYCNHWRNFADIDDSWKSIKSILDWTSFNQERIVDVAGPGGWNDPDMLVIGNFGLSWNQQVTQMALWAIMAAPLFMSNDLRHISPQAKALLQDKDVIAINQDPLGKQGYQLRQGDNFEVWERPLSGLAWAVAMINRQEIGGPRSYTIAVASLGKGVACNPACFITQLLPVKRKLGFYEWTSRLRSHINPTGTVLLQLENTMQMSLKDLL
In short: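 Human enzyme (2 nM) with 80 uM 4-methylumbelliferyl alpha-D-galactopyranoside in 50 mM citric acid, 0.005% Tween-20, pH 4.5, 20 min at room temperature. Compounds 0.7 nM–77 uM; fluorescence Ex 365/Em 440 after pH 10 stop; AC50 from Hill fits.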

[16] = molecular target: alpha-glucosidase (Oryza sativa, rice) (UniProt Q653V4); assay: Counterscreen for Glucocerebrosidase Inhibitors: qHTS Assay for Rice alpha-Glucosidase at pH 5.0 (AID 997; active = well fitted curve in the direction sought with a large enough effect; an effect the other way counts as inactive or inconclusive;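 also: 0% = full activity with enzyme and -100% = basal without enzyme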); details: rice alpha-glucosidase enzyme activity; series mostly up to 76.9 µM
In short: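 Rice alpha-glucosidase (4 nM final) with 400 uM 4-methylumbelliferyl-alpha-D-glucopyranoside in citrate buffer pH 5.0, 20 min at room temperature, stopped at pH 10; fluorescence 365/440 nm, compounds 0.7 nM–77 uM, AC50 from Hill fits.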

[17] = qHTS Assay for Lipid Storage Modulators (AID 1519; calls by dose curve); details: Drosophila S3 cells, BODIPY lipid droplet/cell ratio, laser cytometry, cells loaded with oleic acid; for activity change, negative = inhibition: at 25.7 µM (top of the series)
In short: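 Cells seeded at 5,000 per well were treated with compounds over a concentration series and loaded with oleic acid (400 uM, as added). Lipid droplet fluorescence (488 nm excitation, 500-530 nm channel) was read by laser-scanning cytometry and normalized to 20 uM Triacsin C.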

[18] = molecular target: Ubiquitin carboxyl-terminal hydrolase 1 (Homo sapiens) (UniProt O94782); assay: Inhibitors of USP1/UAF1: Pilot qHTS (AID 504865; active = well fitted curve in the direction sought with a large enough effect; an effect the other way counts as inactive or inconclusive;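 also: rhodamine fluorescence freed from ubiquitin-rhodamine substrate followed over time; top concentration of the series differs between compounds; % is scaled to controls: 0 for no effect and ±100 for the full control effect; nearly all actives have a fitted effect of over 35% in size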); details: purified USP1/UAF1, Ub-rhodamine cleavage fluorescence; series mostly up to 54.9 µM
Ubiquitin carboxyl-terminal hydrolase 1 (Homo sapiens), sequence (O94782 whole entry, looked up): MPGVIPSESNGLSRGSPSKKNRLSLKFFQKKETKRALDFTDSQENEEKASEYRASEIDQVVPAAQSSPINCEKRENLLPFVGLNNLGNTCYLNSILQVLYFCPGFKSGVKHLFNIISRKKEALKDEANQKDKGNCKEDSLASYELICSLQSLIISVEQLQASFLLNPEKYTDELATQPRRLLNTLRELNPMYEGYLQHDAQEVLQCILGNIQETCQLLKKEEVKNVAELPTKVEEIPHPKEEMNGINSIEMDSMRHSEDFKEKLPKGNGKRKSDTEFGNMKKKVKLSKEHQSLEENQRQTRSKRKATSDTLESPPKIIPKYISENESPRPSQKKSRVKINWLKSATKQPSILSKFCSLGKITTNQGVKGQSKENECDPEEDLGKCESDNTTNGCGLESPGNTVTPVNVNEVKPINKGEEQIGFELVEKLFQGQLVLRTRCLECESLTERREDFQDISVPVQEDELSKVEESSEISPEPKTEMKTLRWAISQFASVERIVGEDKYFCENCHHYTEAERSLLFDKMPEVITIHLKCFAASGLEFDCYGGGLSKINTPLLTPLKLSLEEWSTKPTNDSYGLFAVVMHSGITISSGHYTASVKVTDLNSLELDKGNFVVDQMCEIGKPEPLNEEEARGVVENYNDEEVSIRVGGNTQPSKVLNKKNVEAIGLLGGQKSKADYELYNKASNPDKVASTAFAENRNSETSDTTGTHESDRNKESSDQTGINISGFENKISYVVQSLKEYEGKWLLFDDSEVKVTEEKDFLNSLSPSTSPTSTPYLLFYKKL
In short: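 In 50mM HEPES pH 7.8 containing 0.5mM EDTA, 1mM TCEP, 0.1 mg/ml BSA and 0.01% Tween-20, 1nM USP1/UAF1 is exposed to compound for 15 min, then Ub-Rho (150nM final) is added and fluorescence is read over time.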

[19] = qHTS profiling for inhibitors of Plasmodium falciparum proliferation (AID 504749; active = well fitted curve in the direction sought with a large enough effect; an effect the other way counts as inactive or inconclusive;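 also: 0% = DMSO vehicle and full inhibition = artemisinin control; nearly all actives have a fitted effect of over 60% in size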); details: P. falciparum in erythrocytes, SYBR Green DNA, 72 h
In short: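 Parasite proliferation within erythrocytes, 72 h exposure. Endpoint: SYBR Green I fluorescence after overnight lysis at room temperature. Controls: 0.29 uM artemisinin, DMSO.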

[20] = measured here: cell count channel max response
[21] = measured here: lipid channel max response

COc1cc(=O)n(C)c2c(OC[C@@H](O)C(C)(C)O)cccc12
-18.8%: max response [17, 21]
inactive: activity change, negative = inhibition ([1]; at 17.2 µM (top of the series)) 11.5% | activity change, negative = inhibition ([1]; at 38 µM (top of the series)) 3.48% | activity change, negative = inhibition ([3]; at 17.2 µM (top of the series)) 1.64% | activity change, negative = inhibition ([3]; at 38 µM (top of the series)) 5.18% | activity, negative = inhibition ([4]; at 17.2 µM (top of the series)) -4.39% | activity, negative = inhibition ([4]; at 38 µM (top of the series)) 1.34% | Potency [5] > 46 µM and > 20.6 µM | Potency [6] > 46 µM and > 20.6 µM | Potency [7] | Potency [8] | Potency [9] | Potency [10] | Potency [11] | outcome [12] | outcome [13] | outcome [14] | outcome [15] | outcome [16] | activity change, negative = inhibition [17] -2.03% | Potency [18]
active: Potency [2] 20 µM and 12.6 µM
-7.54%: max response [17, 20]

C=CCc1ccccc1OC[C@H](O)CNC(C)C
-3.45%: max response [17, 21]
active: Potency [2] 7.94 µM and 3.16 µM | Potency [11] 6.31 µM
-4%: max response [17, 20]
inactive: activity change, negative = inhibition ([1]; at 17.2 µM (top of the series)) 12.5% | activity change, negative = inhibition ([1]; at 38 µM (top of the series)) 11.9% | activity change, negative = inhibition ([3]; at 17.2 µM (top of the series)) -2.1% | activity change, negative = inhibition ([3]; at 38 µM (top of the series)) -5.09% | activity, negative = inhibition ([4]; at 7.69 µM (top of the series) unless noted) 5.89% [at 17.2 µM] | Potency [7] | Potency [8] | Potency [9] | outcome [12] | outcome [13] | outcome [14] | outcome [15] | outcome [16] | activity change, negative = inhibition [17] 0.0029% | Potency [18]

CC(C)(C)NC[C@H](O)c1cc(O)cc(O)c1
8%: max response [17, 20]
inactive: activity change, negative = inhibition ([1]; at 17.2 µM (top of the series)) -14.7% | activity change, negative = inhibition ([1]; at 38 µM (top of the series)) -8.4% | Potency [2] | activity change, negative = inhibition ([3]; at 17.2 µM (top of the series)) -10.3% | activity change, negative = inhibition ([3]; at 38 µM (top of the series)) 0.832% | activity, negative = inhibition ([4]; at 17.2 µM (top of the series)) -0.828% | activity, negative = inhibition ([4]; at 38 µM (top of the series)) 3.91% | Potency [7] | Potency [8] | Potency [9] | outcome [12] | outcome [13] | outcome [14] | outcome [15] | outcome [16] | activity change, negative = inhibition [17] -2.66% | activity, negative = inhibition ([19]; at 28.7 µM (top of the series), parasite line A) -9.2% | activity, negative = inhibition ([19]; at 28.7 µM (top of the series), parasite line B) -17.1%
4.68%: max response [17, 21]

O=C(c1ccccc1)c1ccc2n1CC[C@H]2C(=O)O
inactive: activity change, negative = inhibition ([1]; at 17.2 µM (top of the series)) -5.93% | activity change, negative = inhibition ([1]; at 38 µM (top of the series)) -1.3% | activity change, negative = inhibition ([3]; at 17.2 µM (top of the series)) -13.5% | activity change, negative = inhibition ([3]; at 38 µM (top of the series)) -0.138% | activity, negative = inhibition ([4]; at 17.2 µM (top of the series)) 0.0746% | activity, negative = inhibition ([4]; at 38 µM (top of the series)) 5.51% | Potency [7] | Potency [8] | Potency [9] | outcome [12] | outcome [13] | outcome [14] | outcome [15] | outcome [16] | activity change, negative = inhibition [17] 1.19% | Potency [18] | activity, negative = inhibition ([19]; at 12.8 µM (top of the series), parasite line A) 1.36% | activity, negative = inhibition ([19]; at 12.8 µM (top of the series), parasite line B) 2.01%
active: Potency [2] 15.8 µM
-5.21%: max response [17, 20]
-1.68%: max response [17, 21]

Reference: PubChem BioAssay (NCATS)
